Test results taken from the supplement of paper PMC10127200.
Structures can show the parent of a compound that is named as a salt.

How the values were obtained:
Experiment in all cases: Euclidean distance of Cell Painting phenotypic profile (signed KS, 77 features) to DMSO centroid (dimensionless distance); 5 or 10 uM (library dependent); higher = stronger phenotypic change vs DMSO (phenoactivity)
Settings in all cases: 48 h
786-O = tested on: 786-O
Summary of the method: (§1)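 Harmony extracted 77 features from 20X confocal images (9 fields/well) of stained cells, scoring each as a signed Kolmogorov-Smirnov statistic against same-plate vehicle wells. The cells, five cancer lines and a healthy fibroblast line, had received library compounds for 48 h at 10 or 5 uM depending on library, with 0.1% DMSO final. Phenoactivity is the Euclidean distance from each plate-position-corrected, correlation-weighted, top-dose replicate-averaged profile to the median vehicle profile.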

A549 = tested on: A549
Summary of the method: as §1

DU145 = tested on: DU145
Summary of the method: as §1

FB = tested on: FB
Summary of the method: as §1

HEPG2 = tested on: HEPG2
Summary of the method: as §1

OVCAR4 = tested on: OVCAR4
Summary of the method: as §1

Structure (SMILES)	Euclidean distance (786-O)	Euclidean distance (A549)	Euclidean distance (DU145)	Euclidean distance (FB)	Euclidean distance (HEPG2)	Euclidean distance (OVCAR4)
CNC(=C[N+](=O)[O-])NCCSCc1ccc(CN(C)C)o1 [Ranitidine]	0.881	0.596	0.696	0.903	1.02	0.83
N[C@@H](Cc1c[nH]c2ccccc12)C(=O)O [L-Tryptophan]	0.689	1.11	0.644	0.569	0.851	1.36
NC[C@H]1CC[C@H](C(=O)O)CC1 [Tranexamic Acid]	1.31	0.903	0.735	0.672	1.31	1.09
CC1CCc2cc(F)cc3c(=O)c(C(=O)O)cn1c23 (centres undefined) [Flumequine]	1.37	0.57	1.32	0.897	0.704	1.44
OCC(CO)N[C@H]1C[C@](O)(CO)[C@@H](O)[C@H](O)[C@H]1O [Voglibose]	0.92	0.919	0.846	0.977	1.06	1.34
CCOC(=O)[C@H](CCc1ccccc1)N[C@@H](C)C(=O)N1Cc2cc(OC)c(OC)cc2C[C@H]1C(=O)O [Moexipril HCl]	1.48	1.49	1.02	0.74	2.35	1.78
NS(=O)(=O)c1cc2c(cc1Cl)NC(C1CC3C=CC1C3)NS2(=O)=O (centres undefined) [Cyclothiazide]	1.37	0.917	0.711	1.07	0.641	2.44
c1ccc2[nH]c(-c3cscn3)nc2c1 [Thiabendazole]	1.16	0.753	1.31	1.1	1.93	0.914
O=c1ncccn1[C@@H]1O[C@H](CO)[C@@H](O)[C@H]1O [Zebularine]	1.2	1	0.895	0.816	0.887	0.492
O=c1[nH]cnc2nc[nH]c12 [Hypoxanthine]	1.19	1.2	1.16	1.66	0.856	2.43
COc1ccc(C(=O)c2ccccc2)c(O)c1 [Oxybenzone]	1.07	0.943	0.824	1.34	0.753	1.32
Nc1nc(NC2CC2)c2ncn([C@H]3C=C[C@@H](CO)C3)c2n1 [Abacavir]	1.46	0.752	1.02	1.21	0.494	1.25
O=C(NNc1nc2cc(F)ccc2n2cccc12)c1cnccn1	3.74	2.78	2.25	3.85	2.84	5.56
CC(=O)Oc1cc(C(C)C)c(OCCN(C)C)cc1C [Moxisylyte hydrochloride]	0.394	0.612	1.83	1.12	0.369	0.608
COC(=O)c1ccc2c(C(=Nc3ccc(N(C)C(=O)CN4CCN(C)CC4)cc3)c3ccccc3)c(O)[nH]c2c1 [Nintedanib Ethanesulfonate Salt]	3.68	3.84	2.5	4.88	3.9	4.19
O=C(Nc1ccc(Cl)cc1)Nc1ccc(Cl)c(Cl)c1 [Triclocarban]	2.18	3.14	1.62	1.74	3.53	2.98
CCCCC(O)c1ccccc1 (centres undefined) [Fenipentol]	1.46	1.44	1.43	0.766	0.912	1.68
FC(F)(F)c1ccc(CNc2ccc(Cc3c[nH]c4ncc(Cl)cc34)cn2)cn1 [Pexidartinib (PLX3397)]	1.31	1.41	1.04	1.53	2.18	1
Cc1ccc([C@@H]2O[C@H](CO)[C@@H](O)[C@H](O)[C@H]2O)cc1Cc1ccc(-c2ccc(F)cc2)s1 [Canagliflozin hemihydrate]	1.46	2.27	0.936	1.44	1.06	1.37
CO/N=C(\C(=O)N[C@@H]1C(=O)N2C(C(=O)OCOC(=O)C(C)(C)C)=C(/C=C\c3scnc3C)CS[C@H]12)c1csc(N)n1 [Cefditoren Pivoxil]	1.06	0.732	1.67	1.03	2.12	1.5
O=c1ccn(C2OC(COP(=O)(O)O)C(O)C2O)c(=O)[nH]1 (centres undefined) [Uridine 5'-monophosphate]	1.18	1.21	1.33	1.3	1.01	1.23
CN(C)CCC=C1c2ccccc2C(C)(C)c2ccccc21 [Melitracen hydrochloride]	1.33	1.82	2.27	2.65	1.5	1.37
CC(=O)OCC[N+](C)(C)C [Acetylcholine iodide]	0.893	0.442	0.869	0.877	0.594	1.19
CC(=O)Oc1ccc(C(c2ccc(OC(C)=O)cc2)c2ccccn2)cc1 [Bisacodyl]	1.2	1.2	0.531	3.08	0.712	1.41
CN(C)[C@@H]1C(O)=C(C(N)=O)C(=O)[C@@]2(O)C(O)=C3C(=O)c4c(O)cccc4[C@@](C)(O)[C@H]3[C@H](O)[C@@H]12 [Oxytetracycline Dihydrate]	1.33	0.832	1.09	1.19	1.9	1.3

Structure (SMILES)	Euclidean distance (786-O)	Euclidean distance (A549)	Euclidean distance (DU145)	Euclidean distance (FB)	Euclidean distance (HEPG2)	Euclidean distance (OVCAR4)
CCOC(=O)[C@H](CCc1ccccc1)N[C@@H](C)C(=O)N1[C@H](C(=O)O)C[C@@H]2CCC[C@@H]21 [Ramipril]	1.25	0.735	0.891	1.1	1.89	1.21
CN(C)N(C)C(=O)[C@@]1(Cc2ccccc2)CCCN(C(=O)[C@@H](Cc2c[nH]c3ccccc23)NC(=O)C(C)(C)N)C1 [Anamorelin]	1.33	0.796	0.841	1.59	0.82	0.802
CCN(CC)CC#CCOC(=O)C(O)(c1ccccc1)C1CCCCC1 (centres undefined) [Oxybutynin]	0.749	0.615	1.19	0.788	1.25	0.913
NCC(=O)CCC(=O)O [5-Aminolevulinic acid HCl]	1.2	0.994	1.81	1.12	1.61	2
CCOC(=O)OC(C)OC1=C(C(=O)Nc2ccccn2)N(C)S(=O)(=O)c2ccccc21 (centres undefined) [Ampiroxicam]	1.26	1.35	0.928	0.606	0.41	1.47
Cc1ccc(C(C)C)c(O)c1 [Thymol]	0.798	1.8	1.2	0.901	0.572	1.46
CNC(=C[N+](=O)[O-])NCCSCc1csc(CN(C)C)n1 [Nizatidine]	1.68	1.53	2.02	0.759	1.7	1.18
Cc1nc(C)c(C)nc1C [Ligustrazine hydrochloride]	0.557	0.605	0.684	0.693	0.523	0.693
C[C@@H](NCCCc1cccc(C(F)(F)F)c1)c1cccc2ccccc12 [Cinacalcet HCl]	1.32	1.57	1.89	1.06	1.85	1.42
O=C(NC1CCOCC1)c1ccc(-c2cc(-c3c[nH]nc3-c3ccccn3)ccn2)cc1	1.22	0.965	0.674	1.3	1.01	0.73
c1cc(-c2cnn3cc(-c4ccc(N5CCNCC5)cc4)cnc23)c2cccnc2c1	5.15	5.05	4.45	6.55	5.9	6.68
COc1ncc(-c2ccc3nccc(-c4ccnnc4)c3c2)cc1NS(=O)(=O)c1ccc(F)cc1F	4.98	3.16	2.84	3.96	2.53	3.04
O=C(c1cn(Cc2cncn2Cc2ccc(Br)cc2)cc1-c1cccc2ccccc12)N1CCOCC1	2.26	2.37	1.56	2.75	1.15	1.92
C[C@@H](c1ncncc1F)[C@](O)(Cn1cncn1)c1ccc(F)cc1F [Voriconazole]	1.9	1.17	0.9	1.01	0.988	1.25
C#CCN(C)Cc1ccccc1 [Pargyline hydrochloride]	1.39	0.874	1.18	1.16	0.696	1.43
CCC(=O)O[C@H]1[C@H](O[C@@H]2[C@@H](C)[C@H](O[C@H]3C[C@@](C)(OC)[C@@H](O)[C@H](C)O3)[C@@H](C)C(=O)O[C@H](CC)[C@@](C)(O)[C@H](O)[C@@H](C)C(=O)[C@H](C)C[C@@]2(C)O)O[C@H](C)C[C@@H]1N(C)C [Erythromycin estolate]	0.939	1.04	1.77	1.82	0.988	1.19
CN(C)CCc1c[nH]c2ccc(C[C@H]3COC(=O)N3)cc12 [Zolmitriptan]	1.26	1.23	1.25	0.876	0.663	1.74
CCS(=O)(=O)c1cccc(-c2cc(C(=O)NC3CCN(C)CC3)c(C)c3[nH]c4ncc(C)cc4c23)c1	3.1	3.9	2.89	3.63	2.3	2.17
CN(C)CCCN1c2ccccc2CCc2ccccc21 [Imipramine HCl]	1.05	0.896	1.15	1.55	1.13	1.33
Cc1cccc(-c2[nH]c(CNc3ccccc3F)nc2-c2ccc3ncnn3c2)n1 [Vactosertib ?(TEW-7197)]	1.71	1.61	1.41	1.83	1.26	1.5
C[C@H](NC(=O)Cc1cc(F)cc(F)c1)C(=O)N[C@H](C(=O)OC(C)(C)C)c1ccccc1	1.92	1.48	1.11	0.913	1.57	1.26
CCCC(C(=O)OCCN(CC)CC)(c1ccccc1)c1ccccc1 [Proadifen HCl]	1.14	1.1	2.58	1.59	1.89	1.13
Cn1nnc(-c2ccc(-c3ccc(N4C[C@H](COP(=O)(O)O)OC4=O)cc3F)cn2)n1 [Tedizolid Phosphate]	0.75	0.64	0.82	0.929	0.638	0.87
CC(=O)NO [Acetohydroxamic acid]	1.37	1.28	0.954	1.17	0.648	0.776
